Screening data: PubChem, National Center for Advancing Translational Sciences (NCATS)
KCNH2 3.1 block – KCNH2 3.1 (human) potassium channel inhibition. U2OS KCNH2 3.1, thallium flux FluxOr; active compounds read low. activity change, % (tested at about 1.8 µM). hit rate 0.95% among 340,000. AID 720553;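 active = maximum activity change below -70%; inconclusive = maximum activity change from -70% to -50%; inactive = maximum activity change above -50%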;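 also: thallium influx rate constant from kinetic fluorescence after stimulation buffer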
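Steps: virus added to U2OS suspension (4 h, RT, dark); medium with 10% FBS added, cells plated, 37 C overnight; FluxOr/Red40 loading buffer 45 min RT; stimulation buffer, 2 min kinetic read; rate constant normalized.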
GRP78 ERSR act – inducers of ER stress response in human glioma cells; Potency, µM, actives largely listed as activators; U87-MG GRP78 promoter luciferase reporter, 16 h; hit rate 0.02% among 420,000; active = well fitted activation curve with a large enough effect; inconclusive = small, poorly fitted or top-dose-only effect; inactive = no such curve, though single readings can be large or run the other way; also: series mostly up to about 76 µM; nearly all actives have a fitted effect of over 35% in size
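Stably transfected U87-MG human glioma cells carrying a GRP78-based luminescent sensor were seeded at 1000 cells/well, pin-dosed with compounds and incubated 16 h. Luciferase reagent was then added, and end-point luminescence was read after 10 min at room temperature.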
gsp antag – gsp mutant antagonism; gsp-mutant cells, cAMP HTRF, 30 min; Potency, µM (top dose mostly 76.9 µM), hits mostly inhibitors; hit rate 0.4% among 340,000; AID 624288; calls by dose curve; cell line not stated here;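 also: intracellular cAMP measured with PDE inhibitor Ro 20-1724 present during compound exposure; nearly all actives have a fitted effect of over 65% in size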
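HTRF cAMP read-out (cAMP-d2 plus anti-cAMP antibody-K in lysis buffer, 30 min RT). Before lysis, cells are exposed to compounds with […] for 30 min at 37C in DPBS containing Ca/Mg, BSA and Tween 20.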
gsp agonist – activates gsp, the McCune-Albright syndrome mutation. gsp mutant cells, cAMP HTRF, 30 min. Potency, µM (top dose mostly 76.9 µM), most hits filed as activators. hit rate 0.13% among 340,000. AID 624287; active = well fitted activation curve with a large enough effect; inconclusive = small, poorly fitted or top-dose-only effect, or another doubt; inactive = no such curve, though single readings can be large or run the other way; cell line not stated here;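 also: phosphodiesterase inhibitor Ro 20-1724 added with compounds to block cAMP breakdown; nearly all actives have a fitted effect of over 60% in size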
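Cells stably selected in G418 were plated at 2000/well, grown 16-24 hr, then given compounds in DMSO with the PDE inhibitor […] (300 uM solution added) for 30 min at 37C; cAMP was read by HTRF.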
KCNH2 WT inh – KCNH2 (human, wildtype) channel inhibition. activity change, % at 1.84 µM. Q12809. hit rate 0.37% among 340,000. U2OS, BacMam KCNH2, thallium flux FluxOr; active compounds read low;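 active = maximum activity change below -70%; inconclusive = maximum activity change between -70% and -50%; inactive = maximum activity change above -50%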
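U2OS cells transduced with wild-type KCNH2 virus are loaded with FluxOr dye for 45 min, and thallium flux is measured in kinetic reads before and after stimulation buffer. Rate constants are normalized to DMSO controls.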
pAkt inh – blocks phosphorylation of Akt | hit rate 0.32% among 360,000 | Neuro2A IGF-stimulated pAkt S473 HTRF, 20 min; active compounds read low | AID 651550 | activity change, % for hits at 50 µM; in the data active = activity change below about -80%; inconclusive = mostly about -51% to -80%
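Neuro2A cells (4,500/well, DMEM with 0.5% FBS) were treated with compound at a single 50 µM final concentration, stimulated with 6 nM IGF for 20 min at 37 °C, and lysed. Phospho-Akt Ser473 was read by HTRF as 665/615 ratio ×10^4.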
A number is an active result; 0 = inactive; ? = inconclusive; - = no result given; [ ] = another dose, or the depositor's remark. Most compounds without a hit are left out; they make up all but 1.6% or so of the library.

SMILES	KCNH2 3.1 block	GRP78 ERSR act	gsp antag	gsp agonist	KCNH2 WT inh	pAkt inh
CCc1cccc(CC)c1NC(=O)/C(C#N)=C/c1ccccc1C(F)(F)F	0	?	0	0	0	0
CCN(CC)S(=O)(=O)c1ccc(N2CCCC2)c(NS(=O)(=O)c2ccccc2)c1	0	0	0	0	0	0
COc1ccc(-c2cc3nc(-c4ccccc4)cc(N4CCCC(O)C4)n3n2)cc1 (stereo not given)	0	0	35µM	?	0	0
COc1cc(C(=O)Nc2ccc(-c3nnc(-c4ccco4)o3)cc2)cc(OC)c1OC	0	0	0	0	0	-102%
O=C([C@@H]1C[C@@H](Sc2nc3ccccc3[nH]2)CN1Cc1ccc(C(F)(F)F)cc1)N1CCN(c2ccccc2F)CC1	-	0	-	-	-	-
O=C1CC(NCc2ccc3c(c2)OCO3)C(=O)N1Cc1ccc2c(c1)OCO2 (stereo not given)	0	0	28µM	0	0	0
COC(=O)[C@@H]1CCCN1C(=O)c1c(OC)cc(=O)n2c1CCN(Cc1ccc3c(c1)OCCO3)CC2	-	0	-	-	-	-
Cc1cc(NC(=O)CSc2nnc(-c3ccc4c(c3)OCCO4)o2)no1	0	0	0	?	0	-81%
O=C(CCN1CCN(C(c2ccccc2)c2ccccc2)CC1)N/N=C/c1ccc(O)cc1	-80	0	0	0	0	0
CCCCNC(=O)Cn1c(SCc2cccc(F)c2)nc2ccncc21	-	0	-	-	-	-
Cc1ccc2[nH]c(=O)c(CN(Cc3cccs3)S(=O)(=O)c3ccc4c(c3)OCCO4)cc2c1	-120.2	0	0	0	0	0
Cc1cc(C)cc(OCC(=O)NNC(=S)NC(=O)C2CC2)c1	-70.2	0	0	?	0	0
COc1ccc(NC(=O)C2CCCN2c2nn3c(=O)cc(C)nc3s2)cc1 (stereo not given)	0	0	0	22µM	0	0
CCCCCn1c(=O)[nH]c2cc(C(=O)NCCc3ccc(OC)c(OC)c3)ccc2c1=O	0	0	0	0	0	0
NS(=O)(=O)c1ccc(N2CCN(CCOc3ccc(Cl)cc3)CC2)nc1	-95	0	0	0[15.4 µM]	0	0
C=CC1=C(C)/C(=C/c2[nH]c(Cc3[nH]c(/C=C4\NC(=O)C(C)=C4C=C)c(C)c3CCC(=O)O)c(CCC(=O)O)c2C)NC1=O	-	0	-	-	-	-
Cc1nc2cc(NC(=O)[C@@H]3C[C@@H](Sc4ccccn4)CN3Cc3ccccc3)ccc2s1	-	0	-	-	-	-
NS(=O)(=O)c1ccc(N2CCN(S(=O)(=O)Cc3ccccc3)CC2)nc1	0	0	0	0	0	0
COc1ccc([C@H]2[C@H](C(=O)C(C)(C)C)N3N=Cc4ccccc4C3[C@]23N=C(c2ccccc2)OC3=O)cc1OC (stereo not given in full)	0	0	0	0	0	-106.4%
Cc1cccc(CNC(=O)c2c3n(c(C)cc2=O)-c2ccccc2SC(c2ccsc2)C3)n1 (stereo not given)	-	0	-	-	-	-
N#Cc1nc(-c2ccccc2Cl)oc1NCC1CCCO1 (stereo not given)	-72	0	0	?	0	0
OCC1(Cc2ccccc2)CCN(CCCC2CCCC2)CC1	-75.0	0	0	?	0	0
O=C(CN1CCN(C/C=C/c2ccccc2)CC1)Nc1ccccc1C(=O)NC1CC1	-112	0	0	0	-91	0
COC(=O)c1cc(CNC(=O)c2ccccc2)cc(NC(=O)c2ccccc2OC)c1	-	0	-	-	-	-
COc1ccc(OC)c(-c2cc(C3CCN(c4cc(Cl)nc(N)n4)CC3)[nH]n2)c1	0	0	35.5µM	0	0	0
SMILES	KCNH2 3.1 block	GRP78 ERSR act	gsp antag	gsp agonist	KCNH2 WT inh	pAkt inh
COC(=O)C(C)Sc1ccc2nnc(-c3ccccc3)n2n1 (stereo not given)	0	0	0	10µM	0	0
Cc1cc(C)cc(C(=O)NCCn2cc(C(=O)N3CCSCC3)nn2)c1	-	0	-	-	-	-
CC(=O)Nc1cc(C(=O)N2CCSCC2)cc2ncn(CCc3ccccn3)c12	-	0	-	-	-	-
COc1ccccc1OCCCCN1CCN(C(c2ccccc2)c2ccccc2)CC1	-93.3	0	0	0[15.4 µM]	0	0
CCc1ccc(NC(=O)NCC2CCN(Cc3cccc(Cl)c3)CC2)cc1	-91	0	0	0	0	0
CCOc1ccc(/C(O)=C2/C(=O)C(=O)N(c3ccccn3)C2c2ccc(Cl)cc2)c(C)c1 (stereo not given)	0	0	0	?	0	0
CCC1CN(CC(=O)NCc2ccc3c(c2)OCO3)Cc2ccc(Cl)cc2O1 (stereo not given)	-	0	-	-	-	-
COCc1c(C(=O)N2CCN(C3CCCCC3)CC2)cnn1-c1ncc(C)c(-c2cccs2)n1	-	0	-	-	-	-
C/C=C(\C)CN1CCC(Oc2cc(C(=O)NC3CC3)ccc2OC)CC1	-	0	0	0[15.4 µM]	0	0
Cc1oc(-c2ccccc2NC(=O)C2CCCO2)nc1CNC(=O)c1cc(F)c(F)cc1F (stereo not given)	-	0	-	-	-	-
CN1CCN(c2ccc(NC(=O)c3ccc(-c4ccc(Cl)cc4)o3)cc2)CC1	-94.8	0	0	?	0	0
CCCCNC(=O)c1sc(=S)n2c1[nH]c(=O)c1ccc(C(=O)NCCc3ccc(OC)c(OC)c3)cc12	0	0	35µM	?	0	0
COc1cccc(NC(=O)CN2C(=O)COc3ccc(S(=O)(=O)N4CCCCCC4)cc32)c1	-111	0	0	0	0	0
CCOC(=O)C(=CNc1ccccc1C)C(=O)OCC	0	0	20µM	0	0	0
C=CC[n+]1c(C)csc1Nc1ccc(C(=O)O)cc1	-79	0	0	0	-	0
CCCOC(=O)CSC1=C(C#N)C(c2ccccc2OCC)C(C#N)C(=O)N1 (stereo not given)	0	0	0	0	0	0
COc1cccc(-c2cc3c(c(OC)c2)OCCN(Cc2cccn2-c2ccccn2)C3)c1	-	0	-	-	-	-
Cn1nc(CC(=O)NC2CCCCCCCCCCC2)c2ccccc2c1=O	0	0	0	0	0	0
CC(C)(C)n1ncc2c(=O)n(Cc3ccccc3C(F)(F)F)cnc21	-	0	-	-	-	-
COc1ccc(S(=O)(=O)Nc2ccccc2C(=O)Nc2nc(-c3ccc(F)cc3)cs2)cc1OC	0	0	35µM	0[15.4 µM]	0	0
CC1CC(C)CN(Cc2nc(N)nc(Nc3ccccc3)n2)C1 (stereo not given)	0	0	0	0	0	0
O=C(CSc1ccc2nnc(-c3ccccn3)n2n1)Nc1ccccc1	-	0	0	0[15.4 µM]	0	0
CCC(Sc1ccc2nnc(-c3cccnc3)n2n1)C(=O)O (stereo not given)	0	0	0	2.51µM	0	0
CSCC[C@H](NC(=O)[C@@H](Cc1ccc(O[S+](=O)([O-])O)cc1)NC(=O)[C@H](N)CC(=O)O)C(=O)NCC(=O)N[C@@H](Cc1c[nH]c2ccccc12)C(=O)N[C@H](CCSC)C(=O)N[C@H](CC(=O)O)C(=O)N[C@@H](Cc1ccccc1)C(N)=O	-	0	-	-	-	-
